The full list was thinned out, with hits kept by preference.
DT40 TDP1 no CPT: qHTS for Inhibitors of human tyrosyl-DNA phosphodiesterase 1 (TDP1): qHTS in cells in absence of CPT. DT40 Tdp1-/- hTDP1 cells, no CPT, ATP luminescence, 48 h. AID 686978, 2013. actives 15% (n = 420,000). Potency, µM (highest dose often 46.2 µM), inactives show top-dose activity change, negative = growth inhibition, hits mostly inhibitors; further: potency means the concentration at half of the fitted maximal effect; nearly all actives have a fitted effect of over 55% in size
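Seeded 400 DT40-hTDP1 cells/well (vehicle DMSO, no 20 nM CPT); pinned compounds; ≥48 hr at 37 °C; CellTiter-Glo luminescence as viability measure.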
HT1080NT lethal: kills 2HG-producing HT-1080-NT fibrosarcoma cells; HT-1080-NT fibrosarcoma viability, CellTiter-Glo ATP luminescence, 48 h; Potency, µM (titrated, usually from 46.1 µM), without a hit: at the top dose activity, negative = less viability, hits mostly cytotoxic; actives 1.6% (n = 360,000); AID 686970;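 further: NT is the 2HG producing partner of a matched IDH1 knockdown line; potency means the concentration at half of the fitted maximal effect; 0% = DMSO-treated cells and -100% = media-only wells without cells; nearly all actives have a fitted effect of over 55% in size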
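Fibrosarcoma NT cells, 750 per well in 5% FBS RPMI, were exposed to compound for 48 hours. Viability: CellTiter-Glo luminescence.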
IL-1B inflam inh: inhibitors of inflammasome signaling (IL-1 beta secretion); THP-1 LPS/ATP IL-1B secretion, AlphaLISA, 16 h; active compounds read low; activity change, % at 57.5 µM; actives 4.7% (n = 360,000); AID 743279; in the data active means activity change below about -50%; inconclusive means mostly about -30% to -49%
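Secreted IL-1B measured by AlphaLISA bead assay after 16 h compound exposure of THP-1 cells; compounds (final up to 57.5 uM) added 1 h before LPS (250 ng/mL) and ATP (1.25 mM) stimulation; lower signal means less secretion.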
12-LOX inh: inhibitors of human 12S-lipoxygenase ALOX12 | P18054 | Potency, µM (top dose mostly 108 µM), for the others: top-dose activity change, negative = inhibition, actives largely listed as inhibitors | purified 12hLO, xylenol orange hydroperoxide absorbance | actives 1.1% (n = 580,000); further: potency means the concentration at half of the fitted maximal effect
Target sequence (P18054 whole entry, looked up): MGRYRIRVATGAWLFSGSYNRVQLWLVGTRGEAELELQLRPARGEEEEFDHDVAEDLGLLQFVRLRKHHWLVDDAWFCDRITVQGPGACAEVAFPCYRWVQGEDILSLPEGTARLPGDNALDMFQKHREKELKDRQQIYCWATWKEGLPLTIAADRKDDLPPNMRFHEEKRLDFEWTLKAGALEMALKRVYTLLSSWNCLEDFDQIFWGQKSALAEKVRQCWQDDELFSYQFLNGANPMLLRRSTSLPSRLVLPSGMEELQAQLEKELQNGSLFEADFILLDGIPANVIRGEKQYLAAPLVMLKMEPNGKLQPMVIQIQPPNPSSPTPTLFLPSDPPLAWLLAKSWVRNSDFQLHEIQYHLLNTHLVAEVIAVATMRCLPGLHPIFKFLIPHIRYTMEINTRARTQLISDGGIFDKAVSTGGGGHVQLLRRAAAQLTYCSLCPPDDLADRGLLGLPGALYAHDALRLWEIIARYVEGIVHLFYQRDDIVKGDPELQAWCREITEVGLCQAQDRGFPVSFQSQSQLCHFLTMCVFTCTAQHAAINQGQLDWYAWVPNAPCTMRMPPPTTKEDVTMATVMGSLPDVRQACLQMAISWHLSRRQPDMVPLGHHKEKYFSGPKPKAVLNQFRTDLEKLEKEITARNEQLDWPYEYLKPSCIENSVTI
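Purified human 12hLO (150 nM final) in 25 mM Hepes, 0.01% Triton X-100, pH 7.0 was preincubated 15 min at room temperature with compound. Then 40 uM arachidonic acid was added, 30 min. Hydroperoxide was read by Fe-XO absorbance ratio 573/405 nm.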
HT1080 IDH1KD tx: kills HT-1080 cells with IDH1 knockdown; HT-1080 IDH1 knockdown viability, ATP luminescence, 48 h; Potency, µM (doses to about 46.1 µM), inactives show at the highest dose activity, negative = toxicity, most hits filed as cytotoxic; actives 2% (n = 360,000); AID 686971;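 further: potency means the concentration at half of the fitted maximal effect; 0% = DMSO wells and -100% = cell-free medium wells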
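CellTiter-Glo luminescence after 48 h compound exposure at 37 degrees C of IDH1-knockdown HT-1080 cells in 5% FBS RPMI. %Activity scaled between DMSO wells and cell-free media wells, with curves fitted and assigned curve classes.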
DT40 TDP1 CPT: growth inhibition of DT40 Tdp1-/-;hTDP1 cells with camptothecin (screen for TDP1 inhibitors) | Potency, µM (titrated, usually from 46.2 µM), without a hit: top-dose activity change, negative = growth inhibition, usual class: inhibitors | chicken DT40 Tdp1-/-;hTDP1 cells + 20 nM CPT, ATP luminescence, 48 h | AID 686979 | actives 12% (n = 420,000); further: potency means the concentration at half of the fitted maximal effect; nearly all actives have a fitted effect of over 55% in size
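Chicken DT40 Tdp1-/- cells stably complemented with human TDP1 were seeded at 400 cells/well in medium containing 20 nM camptothecin, exposed to pin-transferred compounds, and grown at 37 °C for at least 48 hr. Viability was read as ATP luminescence.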
* hit, by the source's call; ? = inconclusive; . = no result given; [ ] = remark or other dose. Unless noted, the call rests on the fitted dose curve; in most records, active means well fitted curve in the direction sought with a large enough effect; inconclusive means small, poorly fitted or top-dose-only effect, or another doubt; inactive means no such curve, though single readings can be large; an effect the other way counts as inactive or inconclusive. Unless noted, on the % scale 0 is the no-effect control and ±100 the full control effect.

SMILES | DT40 TDP1 no CPT | HT1080NT lethal | IL-1B inflam inh | 12-LOX inh | HT1080 IDH1KD tx | DT40 TDP1 CPT
Nc1c2c(=O)oc(-c3ccccc3)cc2nn1-c1ccccc1 | ? | ? | -99* | -10% | ? | 26µM*
COc1cccc(-n2c(SCc3cc(=O)oc4cc(O)c(O)cc34)nc3ccccc3c2=O)c1 | ? | -20% | 58 | 7.1µM* | -27% | ?
O=C(Nc1ccnn1C1CCCCC1)C1(c2ccccc2)CC1 | . | . | . | -2% | . | .
COc1ccc(C2C(=O)N(C3CCCCC3)CC(=O)N2Cc2ccc3c(c2)OCO3)cc1 (stereo not given) | ? | -11% | -23 | -19% | -5% | ?
Cn1c(=O)c(F)c(Nc2ccc(I)cc2F)c2c(=O)n(C[C@@H](O)CO)cnc21 | . | . | . | -8%[57.4 µM] | . | .
Cc1ccc(C)n1NC(=O)c1ccccc1Cl | ? | 5% | 8 | 45µM* | 11% | -26%
COc1ccccc1-c1oc2ccccc2c1C#CC1(N)CCCCC1 | 15µM* | -12% | ? | ? | -6% | 16µM*
CCOc1ccc2c(c1)OC(c1ccc(C)cc1)(C(F)(F)F)NC2=O (stereo not given) | 1.3µM* | ? | -16 | -28% | 2.3µM* | 1.5µM*
Cc1ccc(C)c(N2CCN(S(=O)(=O)c3cc(C(=O)Nc4ccccc4C(F)(F)F)ccc3F)CC2)c1 | 13µM* | . | . | -16% | . | 12µM*
CO/C([O-])=N/c1c[n+](-c2ccc(Cl)cc2)no1 | 8% | 1% | 11 | 25µM* | 14% | ?
CCn1nccc1C(=O)NCCC1CCN(C(=O)Nc2ccccc2F)CC1 | . | . | . | 25% | . | .
CN(CC1CCOCC1)C(=O)c1ccc(Br)cc1 | . | . | . | 43% | . | .
O=C(Nc1ccc2c(c1)nc1n2CCN(Cc2ccccc2)C1)NC1CCCCC1 | 21µM* | ? | -12 | -29% | -5% | ?
Cc1cc(/C=N/Nc2ccc([N+](=O)[O-])cn2)c(C)n1-c1ccccc1 | ? | 3% | 7 | 0% | 5% | 18µM*
FC(F)(F)c1cccc(C2=NOC3(CCCN(Cc4cccnc4)C3)C2)c1 (stereo not given) | . | . | . | 40% | . | .
O=c1[nH]nc(SCCS(=O)(=O)c2ccc(F)cc2)n1-c1ccccc1 | ? | ? | -88* | 222% | ? | 29µM*
COc1ccc(-c2c(C)c3ccc(OC(C)=O)cc3oc2=O)cc1 | . | . | . | -16% | . | .
O=C1C(Cc2ccccc2)Nc2ncnc(N3CCN(c4ccccc4)CC3)c2N1Cc1ccccc1 (stereo not given) | 18µM* | -30% | -59* | 2% | 0% | ?
CC(C)NC(=O)N(C)C[C@@H]1OCc2ccccc2-c2c(n(C)c3ccccc23)C(=O)N([C@@H](C)CO)C[C@@H]1C | ? | 14% | 40 | ? | -1% | -20%
Cc1ccc2c(c1)[C@@H]1[C@H](CO2)[C@H](c2ccccc2)[C@@]2(C)C(=O)N[C@H](C)C(=O)N12 | -11% | 10% | 4 | 5% | 9% | -12%
CCCCCCNC(=O)O[C@H]1Cn2c(=O)n(CCCCCC)c(=O)n2[C@@H]2CN(S(=O)(=O)c3ccc(C)cc3)C[C@]12O | 21µM* | ? | ? | ? | ? | ?
CCC(CC)N=C1NS(=O)(=O)c2cc([N+](=O)[O-])ccc21 | 21µM* | -27% | 24 | -19% | -15% | ?
Cc1ccc(NC(=O)C2(C)CCN2C(=O)Cc2ccc(-c3ccccc3)cc2)cc1 (stereo not given) | 16µM* | ? | -1 | -25% | ? | 16µM*
O=C(O)CCCn1c(=S)[nH]c2c(sc3ccc([N+](=O)[O-])cc32)c1=O | 10% | 14% | -14 | 18µM* | 14% | 6%
Cc1ccc(S(=O)(=O)NC(=O)C2(C)CCN2C(=O)Cc2ccc(-c3ccccc3)cc2)cc1 (stereo not given) | 2% | -8% | 7 | ? | 3% | 12%
SMILES | DT40 TDP1 no CPT | HT1080NT lethal | IL-1B inflam inh | 12-LOX inh | HT1080 IDH1KD tx | DT40 TDP1 CPT
COc1ccc(C(=O)c2[nH]c(N)c(C(=O)NCCc3c[nH]c4ccccc34)c2-c2ccc(Cl)cc2)cc1 | ? | ? | ? | -29% | ? | 18µM*
CCCn1c(SCC(=O)Nc2ccccc2N2CCOCC2)nc2c1c(=O)n(C)c(=O)n2C | ? | 8% | 7 | -17% | 7% | ?
CCOc1ccc2[nH]c(=O)c(CN(CCO)C(=O)c3ccc(F)cc3)cc2c1 | -10% | 0% | -1 | 0% | 0% | 2%
Cc1ccc(F)c(OCC(=O)c2ccc3c(c2)N(C(C)C(=O)NCc2ccco2)C(=O)CO3)c1 (stereo not given) | . | . | . | 1% | . | .
OC1(c2cccc(C(F)(F)F)c2)CCN(Cc2nc(COc3ccccc3)no2)CC1 | . | . | . | 30% | . | .
COc1cccc(Nc2ncc3nc(C)c(=O)n(C4CC4)c3n2)c1 | ? | . | . | ? | . | -12%
O=C(CCN1C(=O)C2C3C=CC(C3)C2C1=O)NCCc1ccccc1 (stereo not given) | 26µM* | 13% | 26 | -10% | 17% | ?
CCN1C(=NCCOC)N[C@@H](c2cccc(C(F)(F)F)c2)C(C(=O)OC)=C1C | 18µM* | -16% | ? | ? | -4% | 21µM*
S=C(NCCSCc1ccc(Cl)cc1)Nc1ccccc1 | ? | 0% | ? | 45µM* | 3% | ?
CCN1CCN(S(=O)(=O)c2ccc(S(=O)(=O)N(CC)Cc3ccccc3)cc2)CC1 | ? | 6% | -11 | 1.4µM* | -1% | ?
COc1cccc(OCCCOc2ccc(Cl)cc2/C=N/NC(N)=O)c1 | . | . | . | 11% | . | .
C[n+]1cccc(C2C(C#N)=C(N)Oc3c2ccc2ccccc32)c1 (stereo not given) | ? | 12µM* | 41 | -19% | 15µM* | ?
O=C1Nc2ccccc2C12OC1CCCCC1O2 (stereo not given) | -18% | 2% | -9 | 8% | 0% | -10%
COc1ccc(-c2cc3nc(C4CCN(C(=O)OC(C)(C)C)CC4)c(C(=O)Nc4cc(Cl)cc(Cl)c4)cn3n2)cc1 | ? | . | . | 1% | . | -35%
C[C@]12c3[nH]c4ccccc4c3CCN1C(=O)C(CC(=O)NCCc1ccccn1)C[C@@H]2C(=O)N1CCCCC1 (stereo not given in full) | ? | 6% | -13 | 14% | 0% | -30%
CCOC(=O)N1CCN(Cc2ccc3c(c2)CN(C(=O)c2cc(-c4ccccc4)on2)CCO3)CC1 | 21µM* | . | . | 18% | . | -6%[9.04 µM]
O=C(CCl)Nc1cccc(-c2cnc3ccccc3n2)c1 | 2.3µM* | ? | -96* | -21% | ? | 2.9µM*
Cc1ccc(OCCNS(=O)(=O)c2ccc(N3CCCC3=O)cc2)cc1 | 5.8µM* | -8% | 9 | 22% | -6% | 6.5µM*

Screening data as filed in PubChem BioAssay.
